ALOX12 inh = blocks human arachidonate 12S-lipoxygenase; P18054; 580,000 compounds, 1.1% hits; Potency, µM (highest dose often 108 µM), usual class: inhibitors; purified 12hLO, xylenol orange hydroperoxide absorbance
Target sequence (P18054 whole entry, looked up): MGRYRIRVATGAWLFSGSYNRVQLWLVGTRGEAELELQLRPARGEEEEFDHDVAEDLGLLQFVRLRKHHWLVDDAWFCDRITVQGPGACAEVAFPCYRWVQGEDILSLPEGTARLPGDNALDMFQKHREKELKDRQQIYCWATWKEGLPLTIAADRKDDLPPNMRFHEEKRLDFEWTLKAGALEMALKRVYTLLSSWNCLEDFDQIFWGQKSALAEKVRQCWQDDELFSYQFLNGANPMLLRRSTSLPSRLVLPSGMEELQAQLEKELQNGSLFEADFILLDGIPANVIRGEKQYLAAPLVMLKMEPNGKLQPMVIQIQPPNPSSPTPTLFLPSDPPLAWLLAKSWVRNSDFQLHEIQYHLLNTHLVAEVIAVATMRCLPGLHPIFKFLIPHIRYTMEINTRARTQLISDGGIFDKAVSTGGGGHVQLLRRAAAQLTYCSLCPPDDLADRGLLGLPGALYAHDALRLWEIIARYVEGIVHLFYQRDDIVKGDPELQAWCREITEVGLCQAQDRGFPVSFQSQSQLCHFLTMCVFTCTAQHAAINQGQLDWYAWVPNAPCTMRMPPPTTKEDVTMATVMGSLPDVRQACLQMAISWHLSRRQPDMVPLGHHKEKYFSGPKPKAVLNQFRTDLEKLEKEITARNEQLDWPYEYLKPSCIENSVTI
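Hydroperoxide product was detected by ferrous iron/xylenol orange as the 573 to 405 nm absorbance ratio. Arachidonic acid at 40 uM (final) was turned over for 30 min at room temperature by 150 nM human 12hLO, pH 7.0 Hepes buffer, after 15 min compound preincubation.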
TDP1 cell noCPT = qHTS for Inhibitors of human tyrosyl-DNA phosphodiesterase 1 (TDP1): qHTS in cells in absence of CPT. DT40 Tdp1-/- hTDP1 cells, no CPT, ATP luminescence, 48 h. Potency, µM (highest dose often 46.2 µM), hits mostly inhibitors. 420,000 compounds, 15% hits. AID 686978, 2013; further: nearly all actives have a fitted effect of over 55% in size
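Readout: luminescence from CellTiter-Glo after 30 min in the dark at RT. Cells: DT40 Tdp1-/- with stable hTDP1, 400/well. Exposure: compounds alone, ≥48 hr, 37 °C.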
TDP1 cell CPT = growth inhibition of DT40 Tdp1-/-;hTDP1 cells with camptothecin (screen for TDP1 inhibitors); chicken DT40 Tdp1-/-;hTDP1 cells + 20 nM CPT, ATP luminescence, 48 h; Potency, µM (titrated, usually from 46.2 µM), actives largely listed as inhibitors; 420,000 compounds, 12% hits; AID 686979; further: nearly all actives have a fitted effect of over 55% in size
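Chicken DT40 Tdp1-/- cells complemented with human TDP1, 400 cells/well, exposed to compounds plus 20 nM camptothecin for at least 48 h at 37 C; viability read as ATP content by CellTiter-Glo luminescence.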
HT1080NT lethal = kills 2HG-producing HT-1080-NT fibrosarcoma cells. HT-1080-NT fibrosarcoma viability, CellTiter-Glo ATP luminescence, 48 h. 360,000 compounds, 1.6% hits. Potency, µM (highest dose often 46.1 µM), most hits filed as cytotoxic. AID 686970;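 further: NT is the 2HG producing partner of a matched IDH1 knockdown line; nearly all actives have a fitted effect of over 55% in size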
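Compounds were tested in concentration-response format on HT-1080-NT cells for 48 hours at 37 degrees C. Cell viability came from CellTiter-Glo luminescence; curves were classified by r2, response magnitude and activity.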
IL-1B inflam inh = inflammasome signaling inhibition, IL-1 beta readout. 360,000 compounds, 4.7% hits. AID 743279. THP-1 LPS/ATP IL-1B secretion, AlphaLISA, 16 h; active compounds read low. activity change, % at 57.5 µM; in the data active means activity change below about -50%; inconclusive means mostly about -30% to -49%
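Secreted IL-1B measured by AlphaLISA bead assay after 16 h compound exposure of THP-1 cells; compounds (final up to 57.5 uM) added 1 h before LPS (250 ng/mL) and ATP (1.25 mM) stimulation; lower signal means less secretion.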
HT1080 IDH1KD tx = kills HT-1080 cells with IDH1 knockdown; 360,000 compounds, 2% hits; HT-1080 IDH1 knockdown viability, ATP luminescence, 48 h; Potency, µM (highest dose often 46.1 µM), usual class: cytotoxic
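In this qHTS, HT-1080 cells depleted of IDH1 are exposed for 48 h at 37 °C to compound titrations. Toxicity is scored from CellTiter-Glo luminescence, with DMSO as full viability and medium alone as none.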
A number is an active result; - = inactive; ? = inconclusive; . = not tested or not shown. The sample as a whole holds a higher share of hits than the screen did. Unless noted, the call rests on the fitted dose curve; in most records, active means well fitted curve in the direction sought with a large enough effect; inconclusive means small, poorly fitted or top-dose-only effect, or another doubt; inactive means no such curve, though single readings can be large; an effect the other way counts as inactive or inconclusive.

SMILES	ALOX12 inh	TDP1 cell noCPT	TDP1 cell CPT	HT1080NT lethal	IL-1B inflam inh	HT1080 IDH1KD tx
Clc1snnc1CN1CCN(Cc2ccccc2)CC1	-	.	.	.	.	.
Cc1[nH]c(SCC(=O)NCC2(c3ccccc3)CC2)nc1Cc1ccccc1	-	.	.	.	.	.
COc1ccc(F)cc1C(=O)C(=O)O	8.91µM	.	.	.	.	.
O=C(N[C@H](c1ccccn1)C1CC(O)C1)c1cnc2ccccn2c1=O (stereo partly drawn)	-	.	.	.	.	.
Cc1ncsc1CCC(=O)N1CCCC(Nc2ccc(C(C)C)cc2)C1 (stereo not drawn)	-	25.9µM	?	-	-	-
O=C(Nc1cccc(S(=O)(=O)NC2=NCCCCC2)c1)c1cccnc1Cl	-	-	-	-	-	-
CC1=CC2=NC(=O)/C(=C/c3cccn3Cc3ccccc3)C(=N)N2O1	-	?	-	?	-	?
CC(=O)NCCNC(=O)CCCc1nnc2n(CCC(C)C)c(=O)c3sccc3n12	-	-	-	.	.	.
CCn1c(O)c(/C=C2\C=NN=C2c2ccc(C)cc2)sc1=S	?	-	-	-	-	-
Cc1ccc(N(C(=O)Cn2nnc(-c3ccc(C)o3)n2)C(C(=O)NC2CCCC2)c2ccco2)cc1 (stereo not drawn)	-	13µM	?	?	-	?
COc1ccc(N=C2C(=Nc3ccc(OC)cc3)N(c3ccc(OC)cc3)C(=S)N2C)cc1	.	?	?	-	-	?
CN(C)c1ccc(/C=N/OC(=O)Nc2ccccc2Cl)cc1	-	15µM	8.2µM	-	-	-
O=C(c1ccc2c(c1)CCN2S(=O)(=O)c1ccc(Cl)cc1)N1CCN(c2ccccc2F)CC1	-	16µM	21µM	.	.	.
COc1cccc(/C=N/Nc2ccc([N+](=O)[O-])cn2)c1O	-	2.9µM	3.3µM	0.65µM	-76	1.2µM
CN(C)S(=O)(=O)c1cccc(NC(=O)CSc2nnnn2-c2ccccc2)c1	-	23µM	15µM	?	-	-
CCN(CC)C(=O)[C@H]1C[C@H](CC(=O)NCCCN(C)C)C(=O)N2CCc3c([nH]c4ccc(Cl)cc34)[C@]12C	-	?	18µM	-	-52	-
O=C(NCCc1ccc(F)cc1)C(=O)NCC1CCCN1S(=O)(=O)c1ccccc1 (stereo not drawn)	-	8.2µM	10µM	-	-80	?
COc1ccc(CC(=O)Nc2ccc3nc(Nc4cccc(Cl)c4)cc(C)c3c2)cc1	?	5.8µM	6.5µM	.	.	.
O=C(OCc1ccccc1)N1CCOCC12CCN(Cc1cccs1)CC2	-	.	.	.	.	.
CCc1ccc(NC(=O)CSc2c(C)cnc3c2c(=O)n(C)c(=O)n3C)cc1	-	23.1µM	23.1µM	.	.	.
CCOCC(=O)N1CCC2(CCC(=O)N(CC3CC3)CC2)CC1	-	.	.	.	.	.
O=C(O)CSCc1ccc(Cl)cc1Cl	-	.	.	.	.	.
O=C1[C@H]2[C@@H](c3ccc(Cl)cc3)N3C(=O)N(c4cccc(F)c4)C(=O)[C@@]3(Cc3ccc(Cl)cc3)[C@H]2C(=O)N1C1CCCCC1	.	16µM	?	-	-	-
CCOC(=O)Cc1csc(NC(=O)COc2ccc(C)c(C)c2)n1	-	-	-	-	-	-
COc1ccc(C(=O)N2CCC2(C)C(=O)NC(C)C)cc1OC (stereo not drawn)	-	-	-	-	-	-
CCOc1ccc(Cl)cc1-c1cc(C(=O)NCCc2ccncc2)[nH]n1	-	-	-	-	-	-
N#Cc1c(-c2ccccc2)cc(-c2ccccc2)nc1SCC(O)CS(=O)(=O)Cc1ccccc1 (stereo not drawn)	-	5.8µM	10.3µM	.	.	.
CNC1CCC(c2ccc(Cl)c(Cl)c2)c2ccccc21 (stereo not drawn)	.	18.4µM	14.6µM	.	.	.
Cc1ccc(C)c(N2CCN(C(=O)c3cc(-c4ccncc4)cn3C)CC2)c1	-	.	.	.	.	.
